# Compounds without any hit were thinned out: in the full panel of roughly 83,000, 20% have a hit.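 Single-concentration screen, 48 h exposure, 96-well plates. Endpoint: percent growth. Below 10 = active.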 A number with no mark means an inactive call. Active and inactive are the calls of the source.
# Columns and labels:
# Assay in all cases: NCI-60 one-dose screen, 48 h (100 = growth as untreated, 0 = no growth, -100 = all killed)
# Details in all cases: 10 µM unless noted
# [1] = tested on: SR leukemia
# [2] = tested on: RPMI-8226 leukemia
# [3] = tested on: OVCAR-8 ovarian
# [4] = tested on: OVCAR-5 ovarian
# [5] = tested on: OVCAR-4 ovarian
# [6] = tested on: IGROV1 ovarian
# [7] = tested on: OVCAR-3 ovarian
# [8] = tested on: HS 578T breast
# [9] = tested on: NCI/ADR-RES ovarian
# [10] = tested on: BT-549 breast
# [11] = tested on: MDA-MB-435 melanoma
# [12] = tested on: SW-620 colon
# [13] = tested on: MCF7 breast
# [14] = tested on: HCT-116 colon
# [15] = tested on: HCC-2998 colon
# [16] = tested on: KM12 colon
# [17] = tested on: SK-OV-3 ovarian
# [18] = tested on: T-47D breast
Compound,growth [1],growth [2] [%],growth [3],growth [4] [%],growth [5] [%],growth [6] [%],growth [7],growth [8],growth [9],growth [10] [%],growth [11],growth [12],growth [13],growth [14],growth [15] [%],growth [16],growth [17] [%],growth [18] [%]
COc1ccc(/C=c2\sc3n(c2=O)C2C(NN=3)N(C)C(=O)N2C)cc1 (centres undefined),-10.6% (active),20.3,35%,54.9,51.2,40,-3.86% (active),8.08% (active),10.4%,75.3,-60.6% (active),23.5%,22.7%,22.5%,54.9,22.8%,,
CCN1C(=O)N(CC)C2C1NN=c1s/c(=C\c3ccccn3)c(=O)n12 (centres undefined),5.28% (active),22.5,31.2%,58.9,50.2,43.7,2.57% (active),7.13% (active),2.1% (active),80,-62.1% (active),23.7%,22.5%,23.6%,65.8,26%,,
COc1ccc2c(c1)C(=O)/C(=C/c1ccc(O)cc1)O2,74.1%,35.1,93.1%,103,85.2,,48.7%,73.5%,104%,,93.2%,9.11% (active),22.8%,8.95% (active),114,101%,104,59.8
C=C1C(=O)O[C@H]2[C@H](O)[C@@H](C)CCC/C(C)=C/CC[C@@]3(C)O[C@@H]3C[C@@H]12,94.3%,99.8,88.7%,95.8,103,,72.6%,98.4%,97.6%,,94.4%,79.9%,69.1%,74.3%,111,119%,96.8,97.2
COC1=CC(c2ccc[nH]2)=N/C1=C\c1[nH]c(C)c(C(=O)CCCCC(=O)Nc2ccccc2)c1C,44%,126,-46.4% (active),64.4,54.4,,40.6%,82.2%,32.9%,13.9,17%,-87.8% (active),-85.7% (active),-100% (active),55.6,-3.11% (active),77.5,63.9
COc1ccc(C2NC3=C(CCCC3)C(C#N)(C#N)C2(C#N)C#N)cc1 (centres undefined),1.12% (active),79.9,104%,97.1,98.1,,43%,98%,101%,92.9,103%,48.2%,49.9%,78.7%,102,103%,99.5,49.2
COc1cc(-c2cc(/C=C3\CCCCC3=O)[nH]n2)cc(OC)c1OC,49.2%,86.4,102%,103,95,,104%,99.4%,103%,99.7,102%,101%,92.5%,89%,106,94.4%,128,90.1
O=C(N/N=C/c1c(Cl)cccc1Cl)c1ccccc1Nc1ccnc(C(F)(F)F)c1,103%,89.7,64.8%,97.8,63.9,,,82.7%,67.6%,,82.9%,86.3%,46%,64.9%,71.5,74.7%,76.9,51.8
CCCC(C(=O)OCC)C(C)OC(=O)OCC (centres undefined),87.6%,101,96.4%,108,108,115,,,105%,,101%,,101%,103%,103,101%,95.5,86.6

# — PubChem BioAssay (NCI)
